# Source: article PMC7862700, “An all-to-all approach to the identification of sequence-specific readers for epigenetic DNA modifications on cytosine”
# Tests used:
# Assay in all cases: DAPPL (digital affinity profiling via proximity ligation, sequencing); 10 mM Tris-HCl pH 7.5, 50 mM NaCl, 1 mM DTT, 4% glycerol, room temperature, 30 min; GST-TFs on glutathione beads, 16-mer random dsDNA library, 0.1% formaldehyde crosslink after washing; high values mean tight binding
# FEV = molecular target: T1, FEV (Homo sapiens, UniProt Q99581 1-238); conditions: protein: recombinant; tags: N-terminal GST; dsDNA, one strand shown
# T1 sequence: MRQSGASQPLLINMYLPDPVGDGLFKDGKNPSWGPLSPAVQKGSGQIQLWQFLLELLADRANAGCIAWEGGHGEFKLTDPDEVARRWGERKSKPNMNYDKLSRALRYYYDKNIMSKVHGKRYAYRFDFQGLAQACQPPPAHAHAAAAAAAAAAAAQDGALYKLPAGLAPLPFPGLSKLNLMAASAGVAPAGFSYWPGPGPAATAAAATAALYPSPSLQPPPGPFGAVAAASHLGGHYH
# Outline: (§1)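 Binding signal is defined as a hexamer's read frequency for one factor over its frequency for the tag-only sample. To obtain reads, GST-fused human transcription factors were expressed in yeast, captured on glutathione beads, barcoded with DNA and pooled with that sample. Pools met 200 nmole of a 16-mer random double-stranded DNA library in Tris/NaCl/DTT/glycerol buffer for 30 min at room temperature before washing, 0.1% formaldehyde crosslinking, proximity ligation (BsaI/T4 ligase, 1 h, 37 °C), PCR and Illumina NextSeq500 sequencing.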
# ETV5 = ETV5 (Homo sapiens, UniProt P41161 1-510); conditions: protein: recombinant; tags: N-terminal GST; dsDNA, one strand shown
# ETV5, sequence (P41161 whole entry): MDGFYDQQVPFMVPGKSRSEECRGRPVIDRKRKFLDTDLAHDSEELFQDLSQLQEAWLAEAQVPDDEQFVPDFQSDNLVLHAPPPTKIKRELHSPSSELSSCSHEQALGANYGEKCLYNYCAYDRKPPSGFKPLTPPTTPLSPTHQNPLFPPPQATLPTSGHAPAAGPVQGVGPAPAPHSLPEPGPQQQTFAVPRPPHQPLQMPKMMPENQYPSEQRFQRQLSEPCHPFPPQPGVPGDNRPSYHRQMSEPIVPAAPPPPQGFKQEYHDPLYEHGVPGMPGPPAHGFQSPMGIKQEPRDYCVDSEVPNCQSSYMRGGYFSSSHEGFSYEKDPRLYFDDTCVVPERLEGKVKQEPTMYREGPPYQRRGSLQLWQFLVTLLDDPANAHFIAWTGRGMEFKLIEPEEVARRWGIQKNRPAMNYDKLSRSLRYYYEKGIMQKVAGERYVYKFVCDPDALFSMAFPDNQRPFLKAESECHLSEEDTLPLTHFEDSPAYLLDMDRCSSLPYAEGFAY
# Outline: as §1
# HSF1 = HSF1 (Homo sapiens, UniProt Q00613 1-529); conditions: protein: recombinant; tags: N-terminal GST; chain copies: 3; dsDNA, one strand shown
# HSF1, sequence (Q00613 whole entry): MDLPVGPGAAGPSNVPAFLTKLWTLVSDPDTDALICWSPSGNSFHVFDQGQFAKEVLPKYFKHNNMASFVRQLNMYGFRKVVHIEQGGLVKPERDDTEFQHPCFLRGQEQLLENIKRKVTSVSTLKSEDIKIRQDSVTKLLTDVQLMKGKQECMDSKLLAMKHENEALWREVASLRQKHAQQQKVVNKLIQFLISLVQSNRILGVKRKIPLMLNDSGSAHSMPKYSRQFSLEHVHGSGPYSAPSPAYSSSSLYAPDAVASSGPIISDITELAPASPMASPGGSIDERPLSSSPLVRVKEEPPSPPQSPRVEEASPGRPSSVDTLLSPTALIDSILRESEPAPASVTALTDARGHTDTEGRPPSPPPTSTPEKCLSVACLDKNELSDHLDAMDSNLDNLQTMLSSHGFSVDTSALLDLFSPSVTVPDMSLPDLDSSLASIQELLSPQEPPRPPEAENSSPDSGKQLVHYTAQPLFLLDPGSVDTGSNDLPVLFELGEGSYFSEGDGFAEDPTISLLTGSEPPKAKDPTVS
# Outline: as §1
# SPIC = molecular target: T2, SPIC (Homo sapiens, UniProt Q8N5J4 1-248); conditions: protein: recombinant; tags: N-terminal GST; dsDNA, one strand shown
# T2 sequence: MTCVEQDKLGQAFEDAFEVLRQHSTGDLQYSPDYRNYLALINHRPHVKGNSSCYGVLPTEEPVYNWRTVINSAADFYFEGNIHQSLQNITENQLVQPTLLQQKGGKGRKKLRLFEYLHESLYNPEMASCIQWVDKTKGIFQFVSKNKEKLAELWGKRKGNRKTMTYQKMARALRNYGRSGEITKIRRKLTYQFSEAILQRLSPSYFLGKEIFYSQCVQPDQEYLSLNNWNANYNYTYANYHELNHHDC
# Outline: as §1
# ELF4 = ELF4 (Homo sapiens, UniProt Q99607 1-663); conditions: protein: recombinant; tags: N-terminal GST; dsDNA, one strand shown
# ELF4, sequence (Q99607 whole entry): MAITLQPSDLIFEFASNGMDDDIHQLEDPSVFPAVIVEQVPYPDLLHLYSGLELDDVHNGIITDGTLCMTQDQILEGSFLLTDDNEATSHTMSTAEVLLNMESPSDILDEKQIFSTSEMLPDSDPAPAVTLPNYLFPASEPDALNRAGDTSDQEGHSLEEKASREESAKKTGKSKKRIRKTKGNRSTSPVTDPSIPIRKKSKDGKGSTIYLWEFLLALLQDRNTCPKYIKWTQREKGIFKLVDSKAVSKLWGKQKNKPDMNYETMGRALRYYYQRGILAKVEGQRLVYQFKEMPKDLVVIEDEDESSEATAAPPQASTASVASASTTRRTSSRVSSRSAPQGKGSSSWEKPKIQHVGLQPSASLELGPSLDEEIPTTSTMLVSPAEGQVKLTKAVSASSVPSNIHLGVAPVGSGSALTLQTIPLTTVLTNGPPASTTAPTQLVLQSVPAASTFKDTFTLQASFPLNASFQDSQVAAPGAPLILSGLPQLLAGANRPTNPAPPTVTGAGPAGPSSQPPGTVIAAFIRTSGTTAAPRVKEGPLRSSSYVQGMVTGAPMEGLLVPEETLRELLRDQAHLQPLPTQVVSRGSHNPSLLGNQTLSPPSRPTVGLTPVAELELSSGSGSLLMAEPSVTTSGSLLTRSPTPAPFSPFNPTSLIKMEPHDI
# Outline: as §1
# ELK4 = molecular target: T3, ELK4 (Homo sapiens, UniProt P28324-2 1-405); conditions: protein: recombinant; tags: N-terminal GST; dsDNA, one strand shown
# T3 sequence: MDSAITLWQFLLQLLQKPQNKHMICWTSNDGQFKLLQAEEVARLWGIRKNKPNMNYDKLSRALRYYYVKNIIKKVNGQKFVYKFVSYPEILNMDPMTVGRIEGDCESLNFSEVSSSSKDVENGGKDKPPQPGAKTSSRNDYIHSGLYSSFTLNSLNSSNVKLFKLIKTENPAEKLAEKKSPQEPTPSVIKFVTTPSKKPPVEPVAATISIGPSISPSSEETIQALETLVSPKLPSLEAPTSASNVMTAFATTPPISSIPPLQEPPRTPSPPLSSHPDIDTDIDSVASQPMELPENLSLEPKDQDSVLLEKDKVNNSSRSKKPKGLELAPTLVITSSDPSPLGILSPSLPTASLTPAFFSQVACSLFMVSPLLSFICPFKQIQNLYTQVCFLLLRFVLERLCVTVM
# Outline: as §1
# ETV2 = molecular target: T4, ETV2 (Homo sapiens, UniProt O00321 1-342); conditions: protein: recombinant; tags: N-terminal GST; dsDNA, one strand shown
# T4 sequence: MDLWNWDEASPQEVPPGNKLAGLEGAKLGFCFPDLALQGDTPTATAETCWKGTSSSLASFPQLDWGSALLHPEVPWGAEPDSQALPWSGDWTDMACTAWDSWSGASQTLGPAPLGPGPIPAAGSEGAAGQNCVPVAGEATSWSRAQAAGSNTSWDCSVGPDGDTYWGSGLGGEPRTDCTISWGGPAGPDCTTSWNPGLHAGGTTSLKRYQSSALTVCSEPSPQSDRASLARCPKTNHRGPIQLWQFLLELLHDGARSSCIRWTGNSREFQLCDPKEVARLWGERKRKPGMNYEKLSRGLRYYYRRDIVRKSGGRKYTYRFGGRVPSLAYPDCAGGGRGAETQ
# Outline: as §1
# ELF3 = molecular target: T5, ELF3 (Homo sapiens, UniProt P78545 1-371); conditions: protein: recombinant; tags: N-terminal GST; dsDNA, one strand shown
# T5 sequence: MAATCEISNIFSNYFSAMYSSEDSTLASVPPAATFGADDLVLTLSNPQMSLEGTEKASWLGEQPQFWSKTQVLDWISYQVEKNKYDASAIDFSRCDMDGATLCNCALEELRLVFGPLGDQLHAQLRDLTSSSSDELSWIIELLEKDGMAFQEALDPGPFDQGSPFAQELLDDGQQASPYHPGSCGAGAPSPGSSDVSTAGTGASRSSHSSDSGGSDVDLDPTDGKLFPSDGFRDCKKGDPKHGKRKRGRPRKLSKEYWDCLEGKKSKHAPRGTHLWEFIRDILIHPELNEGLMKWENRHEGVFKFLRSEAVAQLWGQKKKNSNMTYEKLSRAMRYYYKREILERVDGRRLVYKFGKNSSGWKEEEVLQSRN
# Outline: as §1
# CRX = CRX (Homo sapiens, UniProt O43186 1-299); conditions: protein: recombinant; tags: N-terminal GST; dsDNA, one strand shown
# CRX, sequence (O43186 whole entry): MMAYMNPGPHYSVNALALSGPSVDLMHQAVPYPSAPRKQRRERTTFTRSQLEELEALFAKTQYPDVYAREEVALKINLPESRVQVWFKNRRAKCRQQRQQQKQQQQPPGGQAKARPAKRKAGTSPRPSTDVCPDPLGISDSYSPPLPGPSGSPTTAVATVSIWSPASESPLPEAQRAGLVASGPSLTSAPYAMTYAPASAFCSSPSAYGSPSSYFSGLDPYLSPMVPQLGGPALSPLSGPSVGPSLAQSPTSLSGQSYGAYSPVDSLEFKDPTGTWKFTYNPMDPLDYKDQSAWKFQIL
# Outline: as §1
# ETV1 = ETV1 (Homo sapiens, UniProt P50549 1-477); conditions: protein: recombinant; tags: N-terminal GST; dsDNA, one strand shown
# ETV1, sequence (P50549 whole entry): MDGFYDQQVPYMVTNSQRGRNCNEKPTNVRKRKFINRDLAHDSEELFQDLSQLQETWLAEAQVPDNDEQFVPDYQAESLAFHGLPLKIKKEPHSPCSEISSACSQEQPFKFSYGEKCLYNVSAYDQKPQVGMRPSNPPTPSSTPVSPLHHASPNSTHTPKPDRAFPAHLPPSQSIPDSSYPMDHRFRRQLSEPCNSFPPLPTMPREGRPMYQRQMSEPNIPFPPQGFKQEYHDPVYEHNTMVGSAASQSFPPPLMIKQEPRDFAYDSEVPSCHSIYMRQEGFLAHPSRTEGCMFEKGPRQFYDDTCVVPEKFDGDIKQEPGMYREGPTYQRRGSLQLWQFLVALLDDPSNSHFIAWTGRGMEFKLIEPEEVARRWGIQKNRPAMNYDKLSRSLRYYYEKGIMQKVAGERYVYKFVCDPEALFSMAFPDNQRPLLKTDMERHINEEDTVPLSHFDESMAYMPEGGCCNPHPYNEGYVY
# Outline: as §1
# ERF = molecular target: T6, ERF (Homo sapiens, UniProt P50548 1-548); conditions: protein: recombinant; tags: N-terminal GST; dsDNA, one strand shown
# T6 sequence: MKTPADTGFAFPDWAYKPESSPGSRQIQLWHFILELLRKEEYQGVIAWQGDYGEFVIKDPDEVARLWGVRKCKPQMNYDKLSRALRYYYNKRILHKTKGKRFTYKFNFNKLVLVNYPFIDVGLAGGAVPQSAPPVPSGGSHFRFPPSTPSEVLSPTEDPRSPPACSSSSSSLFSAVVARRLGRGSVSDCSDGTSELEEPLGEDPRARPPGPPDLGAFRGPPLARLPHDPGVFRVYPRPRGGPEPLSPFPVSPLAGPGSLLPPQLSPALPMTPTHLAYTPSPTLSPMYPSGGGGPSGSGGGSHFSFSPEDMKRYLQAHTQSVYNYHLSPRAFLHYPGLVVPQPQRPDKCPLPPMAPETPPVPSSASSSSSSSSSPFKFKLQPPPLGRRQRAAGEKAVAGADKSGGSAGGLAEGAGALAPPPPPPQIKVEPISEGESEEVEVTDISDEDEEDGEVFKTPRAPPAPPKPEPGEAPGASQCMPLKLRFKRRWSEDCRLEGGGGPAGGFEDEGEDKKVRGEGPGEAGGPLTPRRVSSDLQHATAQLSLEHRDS
# Outline: as §1
# ETV3L = molecular target: T7, ETV3L (Homo sapiens, UniProt Q6ZN32 1-361); conditions: protein: recombinant; tags: N-terminal GST; dsDNA, one strand shown
# T7 sequence: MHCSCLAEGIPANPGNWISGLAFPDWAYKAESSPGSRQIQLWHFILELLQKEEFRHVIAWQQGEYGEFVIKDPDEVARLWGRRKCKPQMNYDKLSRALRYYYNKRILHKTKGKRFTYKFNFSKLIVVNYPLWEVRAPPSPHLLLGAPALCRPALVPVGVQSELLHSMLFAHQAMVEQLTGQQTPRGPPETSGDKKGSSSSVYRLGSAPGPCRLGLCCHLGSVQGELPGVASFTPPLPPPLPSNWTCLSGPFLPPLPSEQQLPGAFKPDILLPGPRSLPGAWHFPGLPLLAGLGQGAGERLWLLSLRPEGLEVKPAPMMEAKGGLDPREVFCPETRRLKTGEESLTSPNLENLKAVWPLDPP
# Outline: as §1
# ETS2 = molecular target: T8, ETS2 (Homo sapiens, UniProt P15036 1-469); conditions: protein: recombinant; tags: N-terminal GST; dsDNA, one strand shown
# T8 sequence: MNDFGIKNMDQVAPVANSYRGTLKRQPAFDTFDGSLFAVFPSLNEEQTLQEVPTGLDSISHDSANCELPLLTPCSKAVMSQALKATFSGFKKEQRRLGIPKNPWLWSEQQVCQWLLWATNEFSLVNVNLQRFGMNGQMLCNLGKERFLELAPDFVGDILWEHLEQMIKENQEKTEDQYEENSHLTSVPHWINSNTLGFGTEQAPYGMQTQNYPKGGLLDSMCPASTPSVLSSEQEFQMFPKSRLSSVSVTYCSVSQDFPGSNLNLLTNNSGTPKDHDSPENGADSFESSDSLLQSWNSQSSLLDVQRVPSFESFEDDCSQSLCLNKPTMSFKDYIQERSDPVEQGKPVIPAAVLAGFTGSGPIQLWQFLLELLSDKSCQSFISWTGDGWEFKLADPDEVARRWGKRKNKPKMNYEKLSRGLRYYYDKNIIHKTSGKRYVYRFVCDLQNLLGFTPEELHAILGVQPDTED
# Outline: as §1
# SPDEF = molecular target: T9, SPDEF (Homo sapiens, UniProt O95238 1-335); conditions: protein: recombinant; tags: N-terminal GST; dsDNA, one strand shown
# T9 sequence: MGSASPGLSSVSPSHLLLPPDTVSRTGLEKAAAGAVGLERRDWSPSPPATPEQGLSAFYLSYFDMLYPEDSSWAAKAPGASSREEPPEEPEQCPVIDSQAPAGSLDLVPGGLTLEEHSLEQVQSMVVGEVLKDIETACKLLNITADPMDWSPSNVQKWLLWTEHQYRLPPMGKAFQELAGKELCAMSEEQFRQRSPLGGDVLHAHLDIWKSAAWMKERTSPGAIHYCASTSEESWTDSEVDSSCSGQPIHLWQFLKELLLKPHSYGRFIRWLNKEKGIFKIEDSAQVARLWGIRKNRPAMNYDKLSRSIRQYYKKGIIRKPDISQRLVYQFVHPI
# Outline: as §1
# ETV7 = molecular target: T10, ETV7 (Homo sapiens, UniProt Q9Y603 1-341); conditions: protein: recombinant; tags: N-terminal GST; dsDNA, one strand shown
# T10 sequence: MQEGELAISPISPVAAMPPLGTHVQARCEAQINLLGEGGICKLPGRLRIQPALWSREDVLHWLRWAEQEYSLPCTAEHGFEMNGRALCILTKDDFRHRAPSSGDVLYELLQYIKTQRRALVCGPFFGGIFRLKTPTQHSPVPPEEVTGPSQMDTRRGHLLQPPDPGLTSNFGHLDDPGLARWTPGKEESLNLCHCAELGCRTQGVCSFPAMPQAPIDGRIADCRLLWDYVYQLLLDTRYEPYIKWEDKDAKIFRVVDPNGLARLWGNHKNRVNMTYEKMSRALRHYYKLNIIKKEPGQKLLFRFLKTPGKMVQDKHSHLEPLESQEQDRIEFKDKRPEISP
# Outline: as §1
# ELF5 = molecular target: T11, ELF5 (Homo sapiens, UniProt Q9UKW6-2 1-255); conditions: protein: recombinant; tags: N-terminal GST; dsDNA, one strand shown
# T11 sequence: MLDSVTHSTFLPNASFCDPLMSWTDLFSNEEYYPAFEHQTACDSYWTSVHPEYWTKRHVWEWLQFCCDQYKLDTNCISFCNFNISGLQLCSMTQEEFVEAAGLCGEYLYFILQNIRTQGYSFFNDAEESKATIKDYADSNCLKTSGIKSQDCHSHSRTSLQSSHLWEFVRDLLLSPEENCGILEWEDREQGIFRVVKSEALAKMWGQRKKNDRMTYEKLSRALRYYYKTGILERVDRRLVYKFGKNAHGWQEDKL
# Outline: as §1
# ETV3 = molecular target: T12, ETV3 (Homo sapiens, UniProt P41162-2 1-143); conditions: protein: recombinant; tags: N-terminal GST; dsDNA, one strand shown
# T12 sequence: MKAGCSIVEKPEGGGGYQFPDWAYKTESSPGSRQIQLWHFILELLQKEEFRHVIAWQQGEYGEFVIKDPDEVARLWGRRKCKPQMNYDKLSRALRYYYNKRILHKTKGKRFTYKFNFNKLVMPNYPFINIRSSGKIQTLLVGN
# Outline: as §1
# ETV6 = ETV6 (Homo sapiens, UniProt P41212 1-452); conditions: protein: recombinant; tags: N-terminal GST; dsDNA, one strand shown
# ETV6, sequence (P41212 whole entry): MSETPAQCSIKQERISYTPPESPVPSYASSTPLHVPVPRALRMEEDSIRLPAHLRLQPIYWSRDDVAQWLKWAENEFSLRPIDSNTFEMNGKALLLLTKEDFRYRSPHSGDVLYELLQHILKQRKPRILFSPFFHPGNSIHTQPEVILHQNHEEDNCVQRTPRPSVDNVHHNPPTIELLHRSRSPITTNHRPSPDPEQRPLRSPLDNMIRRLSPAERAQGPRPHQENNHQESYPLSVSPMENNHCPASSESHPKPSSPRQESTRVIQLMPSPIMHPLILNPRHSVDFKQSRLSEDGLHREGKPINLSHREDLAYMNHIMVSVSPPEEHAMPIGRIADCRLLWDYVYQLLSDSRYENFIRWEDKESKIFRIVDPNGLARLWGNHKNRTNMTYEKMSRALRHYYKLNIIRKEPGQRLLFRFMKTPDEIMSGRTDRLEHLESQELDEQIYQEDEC
# Outline: as §1
sequence,measurement,setting,value
TTAATT,binding signal,FEV,"1.31 fold enrichment (6-mer frequency, TF over GST control)"
same,binding signal,ETV5,"1.49 fold enrichment (6-mer frequency, TF over GST control)"
same,binding signal,HSF1,"2.23 fold enrichment (6-mer frequency, TF over GST control)"
same,binding signal,SPIC,"1.33 fold enrichment (6-mer frequency, TF over GST control)"
same,binding signal,ELF4,"1.33 fold enrichment (6-mer frequency, TF over GST control)"
same,binding signal,ELK4,"1.3 fold enrichment (6-mer frequency, TF over GST control)"
same,binding signal,ETV2,"1.43 fold enrichment (6-mer frequency, TF over GST control)"
same,binding signal,ELF3,"1.27 fold enrichment (6-mer frequency, TF over GST control)"
same,binding signal,CRX,"3.46 fold enrichment (6-mer frequency, TF over GST control)"
same,binding signal,ETV1,"1.34 fold enrichment (6-mer frequency, TF over GST control)"
same,binding signal,ERF,"1.39 fold enrichment (6-mer frequency, TF over GST control)"
same,binding signal,ETV3L,"1.39 fold enrichment (6-mer frequency, TF over GST control)"
same,binding signal,ETS2,"1.5 fold enrichment (6-mer frequency, TF over GST control)"
same,binding signal,SPDEF,"1.3 fold enrichment (6-mer frequency, TF over GST control)"
same,binding signal,ETV7,"1.55 fold enrichment (6-mer frequency, TF over GST control)"
same,binding signal,ELF5,"1.43 fold enrichment (6-mer frequency, TF over GST control)"
same,binding signal,ETV3,"1.44 fold enrichment (6-mer frequency, TF over GST control)"
same,binding signal,ETV6,"1.4 fold enrichment (6-mer frequency, TF over GST control)"
